14-3-3g Raf: modulators of 14-3-3 gamma protein binding, primary screen, biochemical, fluorescence polarization; FP, 14-3-3gamma / TMR-pS259-Raf peptide binding; inhibition, % at 40 µM; 0.19% of 160,000 active; AID 422, 2006; in the data active = inhibition above about 30%;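 note: 0% = protein plus tracer without compound and 100% = blank with tracer alone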
Target sequence (P61981 whole entry, looked up): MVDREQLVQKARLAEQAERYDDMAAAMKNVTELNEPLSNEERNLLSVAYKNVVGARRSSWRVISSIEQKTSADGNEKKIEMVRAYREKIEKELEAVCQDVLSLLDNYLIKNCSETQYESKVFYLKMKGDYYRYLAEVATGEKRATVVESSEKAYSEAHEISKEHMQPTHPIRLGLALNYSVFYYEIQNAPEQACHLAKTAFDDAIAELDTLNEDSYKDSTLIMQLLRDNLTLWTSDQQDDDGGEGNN
Starred values were filed as active, the others as inactive. Many of the other results were omitted from the sample, so hits are more common in it than they were.

SMILES	14-3-3g Raf
CCOP(=S)(OCC)SCC(=O)c1c(O)cc(C)oc1=O	-59
CN(N=O)c1ccc(O)c(O)c1	40*
Cc1ccc(-n2c(C=Cc3ccccc3F)nc3ccccc3c2=O)cc1	-3
COc1ccccc1-n1c(C=Cc2ccc([N+](=O)[O-])o2)nc2ccccc2c1=O	-68
C#CCN(C)[C@@H](C)Cc1ccccc1	-1
CCC1(C(=O)c2ccc(C)cc2)C2c3cc(Br)ccc3OC(=O)C21C(=O)OC (stereo not drawn)	31*
OCCOCC#CCN1CCCCC1	-1
COCCOC(=O)C1=C(N)OC(C)=C(C(=O)OC(C)C)C12C(=O)Nc1ccc(Br)cc12 (stereo not drawn)	-8
Cc1ccc(CN2C(=O)C(C)N=C(c3ccccc3)c3cc(Cl)ccc32)cc1 (stereo not drawn)	-9
CC(O)CNc1cc(N2CCN(C)CC2)ccc1[N+](=O)[O-] (stereo not drawn)	1
CCOC(=O)C1C2NC(=S)N(c3ccccc3)C1(C)Oc1ccc(Br)cc12 (stereo not drawn)	-10
Cc1ccc(-n2c(C=Cc3ccccc3)nc3ccccc3c2=O)cc1Cl	-1
C#CCN(C)C(C)Cc1ccccc1 (stereo not drawn)	35*
Cc1ccc(-n2c(O)c(C=NCCN3CCOCC3)c(=O)[nH]c2=O)cc1	1
O=[N+]([O-])c1ccc(C2N3CCCN23)cc1 (stereo not drawn)	-2
CCC1(C(=O)c2ccccc2)C2c3cc(Br)ccc3OC(=O)C21C(=O)OC (stereo not drawn)	5
O=c1c2cc(I)ccc2nc(C=Cc2ccccc2O)n1-c1ccccc1	10
O=c1[nH]c(=O)n(CCc2ccccc2)c(O)c1C=NCCN1CCNCC1	1
COc1cc(NC(=O)CN2C(=O)CN=C(c3ccccc3)c3ccccc32)cc(OC)c1	0
CCOc1ccc(-n2c(O)c(C=NCCN3CCNCC3)c(=O)[nH]c2=O)cc1	34*

Assay outcomes as filed in PubChem BioAssay.
